According to PubChem BioAssay:
Several values for one entry are separate records, joined by “and”; a condition that tells them apart may be missing. Identical values can stand only once. For some of these results: Entries with a potency or affinity are not part of this list. Some structures have more than one record in an assay (separate samples or runs), and their calls can disagree. Activity calls are given as the source filed them. Unless noted, the rule behind the calls is not given here.

Key:
[1] = antimalarial activity against Dd2 strain (AID 2302;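 active = growth inhibition above 50% at the single 2 µM test dose, taken to imply half-maximal potency below 2 µM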;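 note: 0% = DMSO untreated growth and 100% = chloroquine plus artemisinin killed control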); details: P. falciparum Dd2 in RBCs, LDH growth readout, 72 h; at 2 µM; stronger effect = higher value
[2] = human hepatoma cell viability loss – ATP luminescence, cytotoxicity control for P. falciparum antimalarial project, primary screen (AID 2303;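 active = inhibition above 50%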;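 note: 0% = DMSO wells and 100% = digitonin-killed cells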); details: HepG2 viability, 24-48 h, at 10 µM, stronger effect = higher value
[3] = target: L-lactate dehydrogenase (Plasmodium falciparum (isolate CDC / Honduras)) (UniProt Q27743); assay: PfLDH activity inhibition – cell lysate, 3D7 strain, counter-screen for P. falciparum growth inhibition project (AID 2304);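 note: 0% = vehicle and 100% = reference inhibitor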; details: P. falciparum 3D7 crude extract, LDH APAD/NBT absorbance; at 2 µM; stronger effect = higher value
L-lactate dehydrogenase (Plasmodium falciparum (isolate CDC / Honduras)), sequence (Q27743 whole entry, looked up): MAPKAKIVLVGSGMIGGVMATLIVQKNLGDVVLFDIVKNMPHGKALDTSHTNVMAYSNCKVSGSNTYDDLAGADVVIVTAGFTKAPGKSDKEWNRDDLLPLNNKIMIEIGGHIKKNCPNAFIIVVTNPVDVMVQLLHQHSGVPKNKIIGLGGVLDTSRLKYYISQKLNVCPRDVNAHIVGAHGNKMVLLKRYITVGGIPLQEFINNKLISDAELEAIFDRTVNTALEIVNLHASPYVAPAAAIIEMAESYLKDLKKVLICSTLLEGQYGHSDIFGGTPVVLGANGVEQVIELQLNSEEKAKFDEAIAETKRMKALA

[4] = inhibition of 3D7 malaria parasite growth – strain 3D7 (AID 2306);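 note: 0% = DMSO wells and 100% = chloroquine plus artemisinin control wells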; details: P. falciparum 3D7 erythrocytic growth, LDH absorbance, 72 h; at 2 µM; stronger effect = higher value
[5] = target: Calcium-dependent protein kinase 1 (Plasmodium falciparum (isolate 3D7)) (UniProt P62344); assay: PfCDPK1 kinase inhibitors, biochemical, TCAMS library (AID 1159585; cut-off not given, nearly all actives have IC50 up to about 0.98 µM;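 note: inhibitors leave more ATP so luminescence rises with inhibition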); details: recombinant PfCDPK1, Kinase-Glo ATP depletion luminescence
Calcium-dependent protein kinase 1 (Plasmodium falciparum (isolate 3D7)), sequence (P62344 whole entry, looked up): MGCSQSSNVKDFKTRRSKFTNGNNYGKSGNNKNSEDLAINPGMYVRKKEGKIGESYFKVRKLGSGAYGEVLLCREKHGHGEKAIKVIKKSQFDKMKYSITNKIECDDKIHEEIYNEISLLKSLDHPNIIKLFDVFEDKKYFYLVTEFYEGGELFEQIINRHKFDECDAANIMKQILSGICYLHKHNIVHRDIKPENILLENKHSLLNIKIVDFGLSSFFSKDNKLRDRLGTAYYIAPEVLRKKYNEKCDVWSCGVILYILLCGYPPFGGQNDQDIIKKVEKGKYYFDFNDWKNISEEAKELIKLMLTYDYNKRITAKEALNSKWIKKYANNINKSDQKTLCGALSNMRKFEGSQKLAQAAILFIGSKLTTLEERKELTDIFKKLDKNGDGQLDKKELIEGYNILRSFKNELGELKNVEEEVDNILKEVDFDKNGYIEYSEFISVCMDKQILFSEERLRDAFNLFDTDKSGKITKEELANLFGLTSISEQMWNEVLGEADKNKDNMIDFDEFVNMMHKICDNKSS

[6] = target: Plasmodium falciparum protein kinase 6 (PK6, PF3D7_1337100) (UniProt Q8IDW1); assay: PfPK6 kinase inhibitors, biochemical, TCAMS library (AID 1159586); details: recombinant PfPK6, Kinase-Glo ATP depletion luminescence
Plasmodium falciparum protein kinase 6 (PK6, PF3D7_1337100), sequence (Q8IDW1 1-305): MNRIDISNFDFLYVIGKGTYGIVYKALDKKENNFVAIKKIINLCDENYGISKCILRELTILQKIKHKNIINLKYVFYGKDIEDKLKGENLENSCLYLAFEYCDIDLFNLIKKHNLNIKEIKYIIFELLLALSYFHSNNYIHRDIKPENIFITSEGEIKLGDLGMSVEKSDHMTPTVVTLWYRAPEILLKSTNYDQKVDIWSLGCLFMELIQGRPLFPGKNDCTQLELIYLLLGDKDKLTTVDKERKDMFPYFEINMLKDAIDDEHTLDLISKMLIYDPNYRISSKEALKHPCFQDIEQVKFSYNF

[7] = target: Protein kinase 7 (PK7), Plasmodium falciparum 3D7 (PF3D7_0213400) (UniProt Q7YTF7); assay: inhibition of Plasmodium PK7 catalytic activity – biochemical, TCAMS antimalarial set, Kinase-Glo luminescence (AID 1159587); details: recombinant PfPK7, Kinase-Glo ATP depletion luminescence
Protein kinase 7 (PK7), Plasmodium falciparum 3D7 (PF3D7_0213400), sequence (Q7YTF7 1-343): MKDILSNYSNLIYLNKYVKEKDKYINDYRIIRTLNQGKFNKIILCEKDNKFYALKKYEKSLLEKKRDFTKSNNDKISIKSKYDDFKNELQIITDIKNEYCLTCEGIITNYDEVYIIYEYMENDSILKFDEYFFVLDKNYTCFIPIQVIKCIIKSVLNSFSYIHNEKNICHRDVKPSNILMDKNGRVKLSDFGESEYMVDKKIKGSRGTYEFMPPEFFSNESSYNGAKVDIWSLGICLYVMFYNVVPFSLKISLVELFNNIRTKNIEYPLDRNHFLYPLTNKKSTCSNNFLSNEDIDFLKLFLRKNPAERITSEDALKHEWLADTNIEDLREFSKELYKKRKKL

[8] = target: Calcium-dependent protein kinase 4 (Plasmodium falciparum (isolate 3D7)) (UniProt Q8IBS5); assay: PfCDPK4 kinase inhibitors, biochemical, TCAMS library (AID 1159588; cut-off not given, nearly all actives have IC50 up to about 0.91 µM); details: recombinant PfCDPK4, Kinase-Glo ATP depletion luminescence
Calcium-dependent protein kinase 4 (Plasmodium falciparum (isolate 3D7)), sequence (Q8IBS5 whole entry, looked up): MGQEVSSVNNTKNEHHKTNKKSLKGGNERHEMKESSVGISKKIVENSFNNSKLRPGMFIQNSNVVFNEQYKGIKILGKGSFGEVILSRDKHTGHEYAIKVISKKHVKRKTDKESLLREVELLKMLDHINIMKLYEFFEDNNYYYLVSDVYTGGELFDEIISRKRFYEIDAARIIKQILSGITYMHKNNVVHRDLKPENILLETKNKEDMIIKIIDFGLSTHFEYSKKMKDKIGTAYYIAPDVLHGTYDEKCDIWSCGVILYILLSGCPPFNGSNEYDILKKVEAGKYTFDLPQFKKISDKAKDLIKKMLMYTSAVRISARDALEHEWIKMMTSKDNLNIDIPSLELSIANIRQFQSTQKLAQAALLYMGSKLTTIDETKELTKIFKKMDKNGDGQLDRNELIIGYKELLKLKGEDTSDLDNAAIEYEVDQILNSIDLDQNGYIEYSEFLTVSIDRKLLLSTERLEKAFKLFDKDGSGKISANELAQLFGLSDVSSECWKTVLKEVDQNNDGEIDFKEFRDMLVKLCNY

CN(C)CCCOc1ccc(CN2CCC(c3c[nH]c4ccc(NCC5CCCCC5)cc34)CC2)cc1
active: growth inhibition [1] 99% | inhibition [2] 58% | growth inhibition [4] 99%
inactive: inhibition [3] 3% | outcome [5] | outcome [6] | outcome [7] | outcome [8]

O=C(/C=C/c1ccc(Cl)c(Cl)c1)N1CCC(CN2[C@@H]3CC[C@H]2CC(c2c[nH]c4ccccc24)C3)CC1 (some centres not stated)
inactive: inhibition [3] -3% | outcome [5] | outcome [6] | outcome [7] | outcome [8]
active: growth inhibition [1] 66% | inhibition [2] 84% | growth inhibition [4] 100%

COC(=O)c1sccc1NC(=S)NC1CCC(CN2CCC(c3c[nH]c4ccccc34)CC2)CC1 (configuration not stated)
54% (active) and 49% (inactive): growth inhibition [1]
inactive: inhibition [2] 25% and 34% | inhibition [3] 0% and -1% | outcome [5] | outcome [6] | outcome [7] | outcome [8]
active: growth inhibition [4] 97% and 100%

O=C(/C=C/c1ccc(Cl)c(Cl)c1)NC1CCC(CN2CCC(c3c[nH]c4cc(O)ccc34)CC2)CC1 (configuration not stated)
active: growth inhibition [1] 98% | growth inhibition [4] 100%
inactive: inhibition [2] 18% | inhibition [3] -10% | outcome [5] | outcome [6] | outcome [7] | outcome [8]

CC(=O)Nc1ccc(OCCN(CC(C)(C)C)c2ccc(C#N)c(C(F)(F)F)c2)c(Cl)c1
inactive: inhibition [2] -6% | inhibition [3] -1% | outcome [5] | outcome [6] | outcome [7] | outcome [8]
active: growth inhibition [1] 93% | growth inhibition [4] 87%

Oc1ccc(CN2CCN(CCOC(c3ccc(F)cc3)c3ccc(F)cc3)CC2)cc1Cl
inactive: inhibition [2] 19% | inhibition [3] -4% | outcome [5] | outcome [6] | outcome [7] | outcome [8]
active: growth inhibition [1] 87% | growth inhibition [4] 96%

CC(=O)N(Cc1cccc(-c2cccc(CNCc3ccc4c(c3)OCO4)c2)c1)C1CCN(Cc2ccccc2)CC1
active: growth inhibition [4] 95%
inactive: growth inhibition [1] 21% | inhibition [2] 16% | inhibition [3] -5% | outcome [5] | outcome [6] | outcome [7] | outcome [8]

O=C(NC1CCC(CN2CCC(c3c[nH]c4ccccc34)CC2)CC1)C1(O)c2ccccc2-c2ccccc21 (configuration not stated)
active: growth inhibition [4] 85%
inactive: growth inhibition [1] 46% | inhibition [2] 22% | inhibition [3] -4% | outcome [5] | outcome [6] | outcome [7] | outcome [8]

[O-]c1n[n+](C2CCCCC2)no1
inactive: inhibition [2] -13% | inhibition [3] -5% | outcome [5] | outcome [6] | outcome [7] | outcome [8]
active: growth inhibition [1] 82% | growth inhibition [4] 91%

COc1ccc(OC)c(C(O)CNC(C)C)c1 (configuration not stated)
active: growth inhibition [4] 96%
inactive: growth inhibition [1] -2% | inhibition [2] 3% | inhibition [3] -9% | outcome [5] | outcome [6] | outcome [7] | outcome [8]

O=C(/C=C/c1ccc(Cl)c(Cl)c1)N1CCC(CN2CCC(c3c(-c4ccc(F)cc4)[nH]c4ccccc34)CC2)CC1
active: growth inhibition [1] 98% | growth inhibition [4] 101%
inactive: inhibition [2] 19% | inhibition [3] -3% | outcome [5] | outcome [6] | outcome [7] | outcome [8]

CC[C@H]1CN2CC[C@@H]1C[C@H]2[C@H](O)c1cc(N2CCC(C)CC2)nc2ccc(OC)cc12
inactive: inhibition [2] 16% | inhibition [3] 1% | outcome [5] | outcome [6] | outcome [7] | outcome [8]
active: growth inhibition [1] 98% | growth inhibition [4] 99%

CCOC(=O)c1c(C)n(C2CCCCC2)c2cc(Br)c(O)cc12
active: growth inhibition [1] 71% | growth inhibition [4] 98%
inactive: inhibition [2] 1% | inhibition [3] -3% | outcome [5] | outcome [6] | outcome [7] | outcome [8]

O=C(C=Cc1cc([N+](=O)[O-])ccc1Cl)NC1CCC(CN2CCC(c3c[nH]c4ccccc34)CC2)CC1 (configuration not stated)
inactive: inhibition [2] 21% | inhibition [3] 1% | outcome [5] | outcome [6] | outcome [7] | outcome [8]
active: growth inhibition [1] 94% | growth inhibition [4] 102%
